Laboratory results from PubChem BioAssay (Tox21).
Several values for one entry are separate records, joined by “and”; a condition that tells them apart may be missing. Equal entries are not always repeated. Inconclusive results are not listed. Some compounds were tested as several samples or in several runs, with calls that do not always agree. Activity calls are given as the source filed them. The call rests on the fitted dose curve; in most records, active means well fitted curve in the direction sought with a large enough effect in the repeat runs; inconclusive means weak or mixed curves; inactive means no such curve, though single readings can be large; an effect the other way counts as inactive or inconclusive.

What was measured:
[1] = A CellTox Green Cytotoxicity Assay to monitor cytotoxicity in HEK293 cells - 32 hour (AID 1224881); further: nearly all actives have a fitted effect of over 40% in size; further: potency means the concentration at half of the fitted maximal effect
Summary of the method: (§1)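 Each value comes from one timepoint of a single continuous run in which HEK293 cells with CellTox Green were exposed to compound for up to 40 h at 37 C, dye fluorescence rising with cell death.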

[2] = A CellTox Green Cytotoxicity Assay to monitor cytotoxicity in HepG2 cells - 0 hour (AID 1224882); further: nearly all actives have a fitted effect of over 35% in size
Summary of the method: (§2)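 Continuous culture of HepG2 cells with a membrane-impermeant DNA dye; rising fluorescence marks dead cells. Compound exposure lasted up to 40 h at 37 C, with reads every 8 h from 0 h.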

[3] = A CellTox Green Cytotoxicity Assay to monitor cytotoxicity in HepG2 cells - 32 hour (AID 1224883); further: nearly all actives have a fitted effect of over 50% in size; further: potency means the concentration at half of the fitted maximal effect
Summary of the method: as §2

[4] = A CellTox Green Cytotoxicity Assay to monitor cytotoxicity in HEK293 cells - 8 hour (AID 1224884); further: nearly all actives have a fitted effect of over 35% in size; further: potency means the concentration at half of the fitted maximal effect
Summary of the method: as §1

[5] = qHTS RealTime-Glo MT Cell Viability Assay in HEK293 cells - 24 hour (AID 1224886); further: nearly all actives have a fitted effect of over 50% in size; further: potency means the concentration at half of the fitted maximal effect; on activity change, negative = cytotoxicity: top concentration of the series differs between compounds
Summary of the method: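 Homogeneous bioluminescent viability format in HEK293 cells (600 cells/well). Following 5 h at 37 C/5% CO2, 23 nL compound was pintooled; the signal was measured repeatedly during 40 h incubation.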

[6] = qHTS RealTime-Glo MT Cell Viability Assay in HEK293 cells - 8 hour (AID 1224887); further: nearly all actives have a fitted effect of over 50% in size; further: potency means the concentration at half of the fitted maximal effect; on activity change, negative = cytotoxicity: top concentration of the series differs between compounds
Summary of the method: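 qHTS format; HEK293 cells with NanoLuc/prosubstrate reagent, 37 C/5% CO2 for 5 h pre-dosing; compounds 23 nL in DMSO; luminescence at each time point reflects viable cells.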

[7] = A CellTox Green Cytotoxicity Assay to monitor cytotoxicity in HEK293 cells - 16 hour (AID 1224888); further: nearly all actives have a fitted effect of over 35% in size; further: potency means the concentration at half of the fitted maximal effect
Summary of the method: as §1

[8] = qHTS RealTime-Glo MT Cell Viability Assay in HepG2 cells - 0 hour (AID 1224889); further: nearly all actives have a fitted effect of over 50% in size
Summary of the method: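 Cell number in HepG2 cultures estimated from NanoLuc luminescence generated by metabolic reduction of a prosubstrate by living cells. The homogeneous, nonlytic format allowed repeated reads at 0, 8, 16, 24, 32 and 40 h of compound exposure.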

[9] = A CellTox Green Cytotoxicity Assay to monitor cytotoxicity in HepG2 cells - 8 hour (AID 1224890); further: nearly all actives have a fitted effect of over 45% in size; further: potency means the concentration at half of the fitted maximal effect
Summary of the method: as §2
On the % scale 0 is the no-effect control and ±100 the full control effect.

CN(C)c1ccc(C2(c3ccc(N(C)C)cc3)OC(=O)c3cc(N(C)C)ccc32)cc1
inactive: Potency [1] | Potency [2] | Potency [3] | Potency [4] | Potency [5] | Potency [6] | Potency [7] | Potency [8] | Potency [9]

CC1=C(/C=C/C(C)=C/C=C/C(C)=C/C=O)C(C)(C)CCC1
active: Potency [1] 38.7 µM | Potency [3] 48.7 µM | Potency [4] 48.7 µM | Potency [5] 17.3 µM | Potency [7] 43.4 µM
inactive: Potency [2] | Potency [8]

Oc1ccc(Cl)cc1Sc1cc(Cl)ccc1O
43.6 µM (active) and inactive: Potency [1]
active: Potency [3] 48.9 µM and 26.8 µM | Potency [5] 19.5 µM and 23.9 µM | Potency [6] 24.5 µM
inactive: Potency [2] | Potency [4] | Potency [8] | Potency [9]

CCN(Cc1cccnc1)C(=O)c1cccc(Cl)c1[C@]1(C)C(=O)N(Cc2ccc(OC)cc2OC)c2ccc(Cl)cc21
inactive: Potency [1] | Potency [2] | Potency [3] | Potency [4] | Potency [7] | Potency [8] | Potency [9]
active: Potency [5] 20.4 µM | Potency [6] 20.4 µM

O=C(OCC1CO1)C1CCCCC1C(=O)OCC1CO1 (stereo not drawn)
inactive: Potency [1] | Potency [2] | Potency [3] | Potency [4] | Potency [5] | Potency [6] | Potency [7] | Potency [8] | Potency [9]

CNCc1cc(F)ccc1Oc1ccc(Cl)c(Cl)c1
inactive: Potency [2] | Potency [4]
active: Potency [1] 49 µM | Potency [3] 49 µM | Potency [5] 38.9 µM

CC(=O)OCC(C)OC(C)=O (stereo not drawn)
inactive: Potency [1] | Potency [2] | Potency [3] | Potency [4] | Potency [5] | Potency [6] | Potency [7] | Potency [8] | Potency [9]

CCc1oc2ccccc2c1C(=O)c1cc(Br)c(O)c(Br)c1
inactive: Potency [1] | Potency [2] | Potency [3] | Potency [4] | Potency [5] | Potency [6] | Potency [7] | Potency [8] | Potency [9]

CC[C@@]1(O)C(=O)OCc2c1cc1n(c2=O)Cc2c-1nc1ccccc1c2/C=N/OC(C)(C)C
active: Potency [3] 1.07 µM | Potency [5] 0.0239 µM
inactive: Potency [1] | Potency [2] | Potency [4] | Potency [7] | Potency [8] | Potency [9]

CCCCCCCC[P+](CCCCCCCC)(CCCCCCCC)CCCCCCCC
inactive: Potency [2]
active: Potency [1] 4.87 µM | Potency [3] 10.9 µM | Potency [4] 10.9 µM | Potency [5] 1.73 µM | Potency [6] 6.13 µM | Potency [7] 10.9 µM | Potency [9] 17.3 µM

COc1ccc(CN2CCN(C(c3ccc(F)cc3)c3ccc(F)cc3)CC2)c(OC)c1OC
active: Potency [3] 10.7 µM | Potency [5] 9.52 µM | Potency [6] 19 µM
inactive: Potency [1] | Potency [2] | Potency [4] | Potency [7] | Potency [8] | Potency [9]

Nc1c2ccccc2nc2ccccc12
inactive: Potency [2] | Potency [4] | Potency [7] | Potency [8] | Potency [9]
active: Potency [1] 43.1 µM | Potency [3] 12.1 µM and 10.7 µM | Potency [5] 7.66 µM and 21.3 µM

Cc1cc(O)c(C(C)(C)C)cc1Sc1cc(C(C)(C)C)c(O)cc1C
active: Potency [1] 54.8 µM | Potency [3] 61.5 µM | Potency [5] 21.8 µM | Potency [6] 24.5 µM
inactive: Potency [2] | Potency [4] | Potency [7] | Potency [8] | Potency [9]

Oc1cccc2cc3cccc(O)c3c(O)c12
inactive: Potency [1] | Potency [2] | Potency [3] | Potency [4] | Potency [5] | Potency [6] | Potency [7] | Potency [8] | Potency [9]

COc1cc(/C=C/C(=O)O[C@H]2CC[C@]34C[C@]35CC[C@]3(C)[C@@H]([C@H](C)CCC=C(C)C)CC[C@@]3(C)[C@@H]5CC[C@H]4C2(C)C)ccc1O
inactive: Potency [1] | Potency [2] | Potency [3] | Potency [4] | Potency [5] | Potency [6] | Potency [7] | Potency [8] | Potency [9]

CC(=O)SC[C@@H](Cc1ccccc1)C(=O)NCC(=O)OCc1ccccc1
inactive: Potency [1] | Potency [2] | Potency [3] | Potency [4] | Potency [5] | Potency [6] | Potency [7] | Potency [8] | Potency [9]

O=C(c1ccc(O)cc1O)c1ccc(O)cc1O
inactive: Potency [1] | Potency [2] | Potency [3] | Potency [4] | Potency [5] | Potency [6] | Potency [7] | Potency [8] | Potency [9]

CCCCCCCC[N+](CCCCCCCC)(CCCCCCCC)CCCCCCCC
active: Potency [1] 15.5 µM | Potency [3] 21.8 µM | Potency [4] 24.5 µM | Potency [5] 6.15 µM | Potency [6] 12.3 µM | Potency [7] 21.8 µM | Potency [9] 34.6 µM
inactive: Potency [2]

O=C(OC[C@H]1O[C@@H](OC(=O)c2cc(O)c(O)c(OC(=O)c3cc(O)c(O)c(O)c3)c2)[C@H](OC(=O)c2cc(O)c(O)c(OC(=O)c3cc(O)c(O)c(O)c3)c2)[C@@H](OC(=O)c2cc(O)c(O)c(OC(=O)c3cc(O)c(O)c(O)c3)c2)[C@@H]1OC(=O)c1cc(O)c(O)c(OC(=O)c2cc(O)c(O)c(O)c2)c1)c1cc(O)c(O)c(OC(=O)c2cc(O)c(O)c(O)c2)c1
inactive: cytotoxicity increase [1] -42.7% [at 15.8 µM] | cytotoxicity [2] -19.7% [at 15.8 µM] | cytotoxicity increase [3] -61.4% [at 15.8 µM] | cytotoxicity increase [4] -34.5% [at 15.8 µM] | activity change, negative = cytotoxicity [5] -14.1% [at 15.8 µM] | activity change, negative = cytotoxicity [6] -15.8% [at 15.8 µM] | activity change [7] -38.7% [at 15.8 µM, stronger effect = higher value] | activity change, negative = cytotoxicity [8] -17.5% [at 15.8 µM] | cytotoxicity increase [9] -46.2% [at 15.8 µM]

O=C(Nc1cccc(C(F)(F)F)c1)c1cc(Br)cc(Br)c1O
active: Potency [3] 17.4 µM | Potency [5] 4.9 µM
inactive: Potency [1] | Potency [2] | Potency [4] | Potency [6] | Potency [7] | Potency [9]
